# Experimental data published in PubChem BioAssay AID1463 (National Center for Advancing Translational Sciences (NCATS), 2008).
# Values joined by “and” are separate entries in the source; they are usually repeats but may differ in a detail not shown here. Identical values can stand only once. The whole screen tested about 280,000 compounds, of which about 2,600 (0.93%) were called active. Inconclusive results (about 8%) are left out. The sample as a whole holds a higher share of actives than the screen did. A number with no mark means an inactive call. Calls follow the shape of the dose curve; as a rule, active = well fitted curve in the direction sought with a large enough effect; inconclusive = small, poorly fitted or top-dose-only effect; inactive = flat fitted curve, though single readings scatter.
# Test: Counterscreen qHTS for Inhibitors of Tau Fibril Formation, Fluorescence Polarization; also: nearly all actives have a fitted effect of over 55% in size
# Conditions: tau K18 P301L (four-repeat tau fragment) Alexa594 fluorescence, heparin fibrillization; series mostly up to 57.7 µM; activity change, negative = decrease: at the top concentration
# Description: NIH Molecular Libraries Probe Production Network [MLPCN]
# NIH Chemical Genomics Center [NCGC]
# Assay Provider: Carlo Ballatore, University of Pennsylvania
# The microtubule-associated protein tau is an abundant protein in the axons of neurons that stabilizes microtubules. With its ability to modulate microtubule dynamics, tau contributes directly or indirectly, to key structural and regulatory cellular functions. Particularly important is the influence tau exerts on axonal transport, which allows signaling molecules, trophic factors and other essential cellular constituents to travel along the axons. Under pathological conditions, tau becomes sequestered into insoluble aggregates called neurofibrillary tangles. This phenomenon is believed to have pathological consequences by promoting axonal transport deficits that ultimately lead to synaptic dysfunction and neuronal loss. To identify inhibitors of tau aggregation, a heparin-induced tau fibril formation assay was used that employed a recombinantly expressed fragment of tau, K18 (Q242-E372), bearing a P301L mutation (Gustke et al. 1994; Hong et al. 1998). […] Total fluorescence (555 nm excitation and 632 nm emission) was measured to identify fluorescent or absorbent compounds at this wavelength. Such compounds may be artifacts that interfere with the Alexa 594 Tau fluorescence polarization assay.
# Gustke, N., B. Trinczek, et al. (1994). "Domains of tau protein and interactions with microtubules." Biochemistry 33(32): 9511-22.
# Hong, M., V. Zhukareva, et al. (1998).
# Li, W. and V. M. Lee (2006). "Characterization of two VQIXXK motifs for tau fibrillization in vitro." Biochemistry 45(51): 15692-701.
# von Bergen, M., S. Barghorn, et al. (2001). "Mutations of tau protein in frontotemporal dementia promote aggregation of paired helical filaments by enhancing local beta-structure." J Biol Chem 276(51): 48165-74.
# NCGC Assay Protocol Summary:
# For screening, 2 uL/well human K18 P301L (15 uM unlabeled and 0.24 uM Alexa 594-labeled tau final concentrations) in reagent buffer (100 mM sodium acetate pH 7) was dispensed into black solid 1536-well plates (Grenier) using a solenoid-based dispenser. Following transfer of 23 nL compound or DMSO vehicle by a pin tool, 2 uL/well heparin (20 uM final concentration) in reagent buffer was added and the plate centrifuged 15 s at 1000 RPM. Plates were incubated 6 hr at 37 C and then 1 uL/well ThT (30 uM final concentration) was added. After a 1 hr ambient incubation, the plates were read by an Envision (Perkin Elmer) to monitor Alexa 594 FP (555 nm excitation and 632 nm emission).
# Keywords: NIH Roadmap, MLPCN, MLI, MLSMR, NCGC, qHTS, tau, tauopathies, Alzheimer's disease, fibril, neurodegeneration, aggregation
# % is scaled to controls: 0 for no effect and ±100 for the full control effect; potency is read from the fitted curve at half-maximal effect; tags tell the direction and shape of the fitted curve or compound fluorescence and quenching.
Structure (SMILES),Potency,"activity change, negative = decrease [%]"
COc1ccc2nc(Nc3nc4ccc(NC(C)=O)cc4s3)sc2c1,12.6 µM [quencher] (active),
COc1cc(OC)cc(C(=O)Nc2ccc3nc(Nc4cccc(C(F)(F)F)c4)cc(C)c3c2)c1,3.98 µM [quencher] (active),
O=C(NCCc1ccccc1)c1cnc2sc(N3CCCC3)nn2c1=O,,3.82
O=C(CSc1nc(-c2cccc(F)c2)[nH]c1-c1ccccc1)Nc1ccc2c(c1)OCO2,8.91 µM [quencher] (active),
C=CCCC(=O)Nc1nc(C)c(-c2csc(Nc3ccc(Cl)cc3)n2)s1,12.6 µM [quencher] (active),
O=C(Nc1ccc2ccccc2c1)Nc1ccc2snnc2c1,4.47 µM [quencher] (active),
COc1ccccc1-c1c(C)nn2c(C)c(C(C)=O)cnc12,,3.82
CC(=O)N1CCCc2cc(S(=O)(=O)N3CCC(C(=O)NCc4ccc(F)cc4)CC3)ccc21,,-8.19
COc1ccc(-c2csc(NC(=O)COC(=O)c3ccc(Br)o3)n2)cc1,,-17.9
Cc1ccc(C2CCN(C(=O)c3cnn(-c4ccccc4Cl)c3C3CCN(C(=O)OC(C)(C)C)CC3)C2)cc1 (stereo not drawn),,-10.5
CC[C@@H]1Cc2cc(O)ccc2C2=C1c1ccc(O)cc1C[C@H]2CC,5.01 µM [quencher] (active) and 10 µM [quencher] (active),
COc1ccc(OC)c(-c2nc(C(N)=O)c3c(n2)n(-c2ccc4c(c2)OCO4)c(=O)n3C)c1,,-6.91
CCc1ccc(NC(=O)N2CCN(C(=O)c3nsc4ccccc34)CC2)cc1,,-9.11
Cc1cccc(NC(=O)c2cccc(C(F)(F)F)c2)c1,,-17.5
Cc1ccc(-n2ncc(C(=O)N(C)Cc3ccccc3)c2-n2cccc2)cc1,,-3.21
CCc1ccc(CN(Cc2ccco2)C(=O)c2ccccc2Cl)cc1,,-6.34
Cn1c(SCC(=O)N2CCCc3ccccc32)ncc(C(=O)Nc2ccc(F)cc2)c1=O,,-19.2
COc1ccc(NC(=O)c2c(SC)nsc2SC)cc1,,-3.33
COc1ccc(-c2csc(Nc3ccc(O)cc3)n2)cc1,11.2 µM [quencher] (active),
CCOc1ccc(-c2n[nH]c(C)c2-c2ccccn2)c(O)c1,,-5.41
COc1ccc(-c2cn3nc(N4CCC(C(=O)Nc5cccc(C)c5C)CC4)sc3n2)cc1,,-15.3
CCn1c(C)c(C)c2cc(C(=O)NCCc3cc(OC)ccc3OC)ccc21,,-21.3
CCCCS(=O)(=O)c1oc(-c2cccs2)nc1S(=O)(=O)c1ccccc1,,-11
Cc1cccc(NC(=O)CSc2ncc(-c3ccccc3)[nH]2)c1C,,-24.1

Structure (SMILES),Potency,"activity change, negative = decrease [%]"
CCN(CCCNC(=O)c1ccc(Sc2ccc(C)cc2)c(NC(C)=O)c1)c1cccc(C)c1,,-23.8
CCSC1=C(C#N)C(=O)n2c1cc1c2CCCC1,31.6 µM [quencher] (active),
COc1ccc2c(C)c(CCC(=O)NCc3ccc(OC)c(OC)c3)c(=O)oc2c1,,-23.7
COc1ccc(/C=C/c2nc(C#N)c(NCc3ccc(F)cc3)o2)cc1OC,,-24.2
Cc1cccc(NC(=S)NCCN(C2CCCCC2)C2CCCC2)c1,,-10.1
CCOC(=O)c1c(C)oc2nc(C)nc(N3CCN(c4ccc(OC)cc4)CC3)c12,,-24.7
CCC(=O)N1CCc2cc(Br)cc(S(=O)(=O)CCC(=O)NCCc3ccc(OC)c(OC)c3)c21,,-12.6
c1ccc2sc(NN=C3CCCC3)nc2c1,,-19.4
CNC(=O)c1ccc(NC(=O)c2cccc(C(F)(F)F)c2)cc1,,6.68
COC(=O)c1[nH]c2ccccc2c1NS(=O)(=O)c1ccc(OC)cc1OC,,-14.2
O=C(N/N=C/c1c(Cl)[nH]c2ccccc12)c1sc2ccccc2c1Cl,10 µM [quencher] (active),
Cc1cc2c(cc3c(SCc4nc(-c5ccccc5)oc4C)nnc(C)n32)o1,,-15.1
CCOC(=O)CN1C(C(=O)c2ccccc2)=C(OC(=O)C(C)(C)C)c2ccccc2S1(=O)=O,,-7.8
COc1ccc(-c2csc(NC(=O)CCCc3cccs3)n2)cc1,,-2.65
COc1ccc(S(=O)(=O)NC(C)C(=O)Nc2cccc([N+](=O)[O-])c2)cc1 (stereo not drawn),,-2.56
CCOCCc1nn2c(=O)cc(COC(=O)CNC(=O)c3ccc(C(C)(C)C)cc3)nc2s1,,-6.12
O=C(CCN1C(=O)c2ccccc2C1=O)Nc1ccncc1,,8.74
O=C(Nc1ccncc1)c1cc2ccccc2o1,,-8.25
Cc1ccc(C)c(N2CCN(c3ccc4cc(S(=O)(=O)N5CCC(C)CC5)ccc4n3)CC2)c1,,-0.575
COc1ccc(CNC(=O)c2cc3cccc(OC)c3oc2=O)cc1,,-14.3
COc1ccc(OC)c(NC(=O)C2CCCN(S(=O)(=O)c3ccc4c(c3)CCCC(=O)N4)C2)c1 (stereo not drawn),,-14.8
O=[N+]([O-])c1cc(Br)c(O)c(/C=N/Nc2nc3ccccc3s2)c1,7.94 µM [quencher] (active),
COc1ccc(Nc2ncc(C(=O)Nc3cc(C)ccc3OC)c3ccccc23)cc1,3.55 µM [quencher] (active),
Cc1ccc(-c2csc(NC(=O)c3cnccn3)n2)cc1C,,6.03
